The values below come from PubChem BioAssay (Tox21).

Test [1] can be described thus: Human pregnane X receptor (PXR) small molecule agonists, qHTS cell viability counter screen (AID 1346977). Note: nearly all actives have a fitted effect of over 50% in size. As to conditions: PXR-Luc HepG2 viability, CellTiter-Fluor, 24 h; series mostly up to 92.4 µM. The gist of the method:
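Fluorescence read-out (CellTiter-Fluor) of viability in PXR-Luc HepG2 cells, multiplexed with the luciferase agonist read. Compounds in DMSO added after 5hr plating; 24hr total exposure at 37C, 5% CO2.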
On the technique in general: Quantitative high-throughput screening tests each substance at several concentrations.

Test [2] is described as follows: Caspase-3/7 induction in HepG2 cells by small molecules, qHTS assay (AID 1346978). Note: nearly all actives have a fitted effect of over 15% in size. Conditions: HepG2 caspase-3/7 activation, Caspase-Glo luminescence, 17 h; series mostly up to 92.4 µM. The gist of the method:
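Wild-type HepG2 cells (2,000/well) were settled 5 h at 37 C, 5% CO2, then exposed to compounds in DMSO for 17 h. Caspase-3/7 activity was read by luminescence 30 min after adding Caspase-Glo 3/7 reagent at room temperature.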

Test [3] can be described thus: Caspase-3/7 induction in CHO-K1 cells by small molecules, qHTS cell viability counter screen (AID 1346979). Note: nearly all actives have a fitted effect of over 35% in size. Conditions: CellTiter-Fluor fluorescence, 17 h; series mostly up to 92.4 µM. The gist of the method:
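CHO-K1 wt, 1,500 cells/well; 5hr pre-incubation 37C/5% CO2; compound pin transfer (DMSO); 16hr exposure; CellTiter-Fluor added, 1hr, fluorescence read.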

Test [4] in a line: Caspase-3/7 induction in CHO-K1 cells by small molecules, qHTS assay (AID 1346980). Note: nearly all actives have a fitted effect of over 15% in size. As to conditions: CHO-K1 caspase-3/7 induction, Caspase-Glo luminescence, 17 h; series mostly up to 92.4 µM. The essentials:
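Wild-type cells were seeded at 1,500 per well and settled 5 hr at 37 C, 5% CO2, then exposed to DMSO-dissolved compounds for 17 hr. Caspase-Glo 3/7 reagent was added, and luminescence was read after 30min at room temperature.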

Test [5] in a line: Caspase-3/7 induction in HepG2 cells by small molecules, qHTS cell viability counter screen (AID 1346981). Note: nearly all actives have a fitted effect of over 30% in size. As to conditions: CellTiter-Fluor fluorescence, 17 h; series mostly up to 92.4 µM. The gist of the method:
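After a 5-hr attachment period at 37 C and 5% CO2, wild-type HepG2 cells received compounds in DMSO. Sixteen hours later CellTiter-Fluor was dispensed and the fluorescent signal quantified after a further hour.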

Test [6] concerns the target Nuclear receptor subfamily 1 group I member 2 (Homo sapiens) (UniProt O75469). Put plainly: Human pregnane X receptor (PXR) small molecule agonists, qHTS assay (AID 1346982). Note: nearly all actives have a fitted effect of over 35% in size. Note: potency is the fitted concentration of half-maximal effect. As to conditions: PXR-Luc HepG2, CYP3A4 luciferase reporter, 24 h; series mostly up to 92.4 µM. The essentials: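 Tox21 qHTS; PXR-Luc HepG2; compounds pinned from DMSO; 24 hr, 37 C; ONE-Glo luciferase detection, 30 min room temperature.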

For test [7], the target named is Cytochrome P450 2D6 (Homo sapiens) (UniProt P10635). Kind of test: Cytochrome P450 Family 2 Subfamily D Member 6 (CYP2D6) small molecule antagonists: luciferase reporter qHTS assay (AID 1671196). Note: nearly all actives have a fitted effect of over 50% in size. Note: potency is the fitted concentration of half-maximal effect. Conditions: P450-Glo CYP2D6 enzyme assay, luciferin luminescence, 1 h; series mostly up to 115 µM. The essentials: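 Room-temperature luminescent CYP2D6 activity assay: compound preincubated 10 min with enzyme–substrate mix, NADPH-initiated reaction 1 h, detection reagent 20 min before reading.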
Chain of Cytochrome P450 2D6 (Homo sapiens) (P10635 whole entry, looked up): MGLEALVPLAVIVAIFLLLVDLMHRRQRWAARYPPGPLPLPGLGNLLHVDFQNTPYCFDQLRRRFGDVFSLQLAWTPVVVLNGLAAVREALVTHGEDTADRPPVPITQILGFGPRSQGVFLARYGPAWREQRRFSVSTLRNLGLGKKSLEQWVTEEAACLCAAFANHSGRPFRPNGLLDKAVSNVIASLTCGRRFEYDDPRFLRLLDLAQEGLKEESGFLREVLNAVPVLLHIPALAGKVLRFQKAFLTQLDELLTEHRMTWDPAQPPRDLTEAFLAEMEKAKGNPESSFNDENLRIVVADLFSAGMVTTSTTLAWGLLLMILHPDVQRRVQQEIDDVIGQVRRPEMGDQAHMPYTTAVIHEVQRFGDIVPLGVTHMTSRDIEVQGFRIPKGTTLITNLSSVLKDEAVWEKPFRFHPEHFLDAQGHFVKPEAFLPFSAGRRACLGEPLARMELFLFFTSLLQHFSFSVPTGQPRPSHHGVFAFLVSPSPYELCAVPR
(Reporter assays use an easily measured gene product as a stand-in for the process of interest.)

A number with no mark means an inactive call. Results filed as inconclusive are left out. Active and inactive are the calls of the source. Calls come from the whole dose curve; as a rule, active = well fitted curve in the direction sought with a large enough effect in the repeat runs; inconclusive = weak or mixed curves; inactive = no such curve, though single readings can be large; an effect the other way counts as inactive or inconclusive.
% is set by controls: 0 for no effect and ±100 for the full control effect.

Chain of Nuclear receptor subfamily 1 group I member 2 (Homo sapiens) (O75469 whole entry, looked up): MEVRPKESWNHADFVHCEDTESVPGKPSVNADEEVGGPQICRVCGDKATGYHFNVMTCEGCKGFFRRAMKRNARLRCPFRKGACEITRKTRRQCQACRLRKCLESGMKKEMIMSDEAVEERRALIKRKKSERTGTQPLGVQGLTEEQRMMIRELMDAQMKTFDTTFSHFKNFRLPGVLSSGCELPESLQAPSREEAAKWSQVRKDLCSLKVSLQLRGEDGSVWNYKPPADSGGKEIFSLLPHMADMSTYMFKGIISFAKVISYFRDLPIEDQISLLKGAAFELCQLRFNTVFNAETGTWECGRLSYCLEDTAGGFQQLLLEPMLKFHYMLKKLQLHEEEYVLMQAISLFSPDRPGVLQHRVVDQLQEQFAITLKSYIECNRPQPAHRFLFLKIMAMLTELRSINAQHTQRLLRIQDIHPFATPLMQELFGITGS

Consider `CCOC(=O)C(O)c1ccccc1` (stereo unspecified), for which the Potency entry in test [1], in test [2], in test [3], in test [4], in test [5] and in test [6] was “inactive” each time. Moreover, the Potency entry in test [7] was “inactive”.

In the case of `O=C1OC(=O)C2C3C=CC(C3)C12` (stereo unspecified), the Potency entry in test [1], in test [2], in test [3], in test [4], in test [5] and in test [6] was “inactive” throughout. In addition, the Potency result in test [7] is “inactive”.

As to `CCCCCCCCCOS(=O)(=O)O`, the Potency result in test [1], in test [2], in test [3], in test [4], in test [5] and in test [6] was “inactive” each time. For the same compound, the Potency result in test [7] is “inactive”.

As for `O=C(OCCCCCCOC(=O)c1ccccc1)c1ccccc1`, the Potency result in test [1], in test [2], in test [3], in test [4], in test [5] and in test [6] was “inactive” in each case. Further, the Potency entry in test [7] was “inactive”.

Regarding `O=C(O)CC(=O)C(=O)O`, the Potency entry in test [1], in test [2], in test [3], in test [4], in test [5] and in test [7] was “inactive” in each case. Further, the Potency in test [6] was 48.7 µM (active).

With `O=CC1CC=CCC1` (stereo unspecified), the Potency entry in test [1], in test [2], in test [3], in test [4], in test [5] and in test [6] was “inactive” each time. The Potency in test [7] is 55.9 µM (active).

Regarding `O=P(O)(OCc1ccccc1)OCc1ccccc1`, the Potency entry in test [1], in test [2], in test [3], in test [4], in test [5] and in test [6] was “inactive” in each case. The Potency result in test [7] was “inactive”.

On to `CC/C=C\CCOC(=O)CC`, for which the Potency entry in test [1], in test [2], in test [3], in test [4], in test [5] and in test [6] was “inactive” each time. In addition, in test [7], the Potency result was “inactive”.

For the compound `NC(N)=NCCC[C@H](N)C(=O)O`, the activity change, negative = cytotoxicity in test [1] was 6.78% [at 8.39 µM]; in test [3] it was -0.503% [at 8.39 µM]; in test [5], -0.647% [at 8.39 µM]. Further, in test [2], the caspase activation was 0.0391% [at 8.39 µM]. In addition, in test [4], the caspase-3/7 activation was 0.0695% [at 8.39 µM]. In addition, in test [6], the activation was -5.55% [at 8.39 µM]. The activity change, negative = inhibition in test [7] is -7.41% [at 10.5 µM].

Take `COC(C)(C)CCO`: the Potency result in test [1], in test [2], in test [3], in test [4], in test [5] and in test [6] was “inactive” throughout. For the same compound, the Potency result in test [7] was “inactive”.

`CC[N+]1(CC)CCC(=C(c2ccccc2)c2ccccc2)C1C` (stereo unspecified): the Potency entry in test [1], in test [2], in test [3], in test [4], in test [5] and in test [6] was “inactive” throughout. Further, in test [7], the Potency is 1.74 µM (active).

`CCCCCCCC/C=C\CCCCCCCC(=O)OCC`: the Potency result in test [1], in test [2], in test [3], in test [4], in test [5] and in test [6] was “inactive” in each case. Moreover, in test [7], the Potency result was “inactive”.

`ClCCOCCOCCCl`: the Potency result in test [1], in test [2], in test [3], in test [4], in test [5] and in test [6] was “inactive” in each case. Further, the Potency result in test [7] is “inactive”.
